Only some compounds are listed: those with a hit (about 5.7% of all), similar ones and a draw of the others.
HT1080 IDH1KD tx: HT-1080 IDH1 knockdown cell toxicity (counter line) | HT-1080 IDH1 knockdown viability, ATP luminescence, 48 h | Potency, µM (titrated, usually from 46.1 µM), for inactives: top-dose activity, negative = toxicity, usual class: cytotoxic | actives 2% (n = 360,000) | AID 686971;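 note: 0% = DMSO wells and -100% = cell-free medium wells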
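% activity derives from luminescence (CellTiter-Glo), normalised to DMSO and no-cell wells. HT-1080-IDH1KD cells, 750/well, had 48 h compound exposure at 37 °C.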
HT1080-NT tox: kills 2HG-producing HT-1080-NT fibrosarcoma cells | HT-1080-NT fibrosarcoma viability, CellTiter-Glo ATP luminescence, 48 h | AID 686970 | actives 1.6% (n = 360,000) | Potency, µM (doses to about 46.1 µM), inactives show at the top dose activity, negative = less viability, hits mostly cytotoxic;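 note: NT is the 2HG producing partner of a matched IDH1 knockdown line; 0% = DMSO-treated cells and -100% = media-only wells without cells; nearly all actives have a fitted effect of over 55% in size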
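750 cells/well, RPMI + 5% FBS; 2 h settle, compound pin-transfer, 48 h at 37 degrees C. CellTiter-Glo 10 min RT, luminescence. Normalized to DMSO and media-only wells.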
KB-3-1 cytotox: kills parental KB-3-1 adenocarcinoma cells; Potency, µM (titrated, usually from 46.1 µM), most hits filed as cytotoxic; KB-3-1 viability, CellTiter-Glo ATP luminescence, 72 h; actives 1.4% (n = 400,000); AID 1347075; note: nearly all actives have a fitted effect of over 60% in size
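Parental KB-3-1 viability, qHTS format: 72 h compound exposure, 37 °C; CellTiter-Glo; media-only wells and DMSO plates as controls; concentration-effect fits on corrected data.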
KB-V1 MDR tox: kills drug-selected multidrug resistant KB-V1 cells | KB-V1 MDR cells viability, CellTiter-Glo, 72 h | Potency, µM (highest dose often 46.1 µM), most hits filed as cytotoxic | actives 3.4% (n = 400,000) | AID 1347076; note: nearly all actives have a fitted effect of over 60% in size
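Cytotoxicity toward P-gp-expressing KB-V1 cells was determined as loss of CellTiter-Glo luminescence after 72 h at 37 degrees C. Compounds were tested in quantitative HTS format across a concentration range, with curves fitted to normalized data.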
An asterisk follows results filed as active; i = inactive; ? = inconclusive; · = not tested or not shown; [ ] = remark or other dose. Calls come from the whole dose curve; as a rule, active = well fitted curve in the direction sought with a large enough effect; inconclusive = small, poorly fitted or top-dose-only effect, or another doubt; inactive = no such curve, though single readings can be large; an effect the other way counts as inactive or inconclusive. Unless noted, % is set by controls: 0 for no effect and ±100 for the full control effect; potency is the fitted concentration of half-maximal effect.

SMILES | HT1080 IDH1KD tx | HT1080-NT tox | KB-3-1 cytotox | KB-V1 MDR tox
Cn1cccc1C(=O)OCC(=O)Nc1sccc1C#N | 13.4% | 8.3% | ? | 16.4µM*
COc1cccc(CNC(=O)CN(c2ccc(C)cc2)S(=O)(=O)N(C)C)c1OC | · | · | i | i
O=S(=O)(c1cc(Br)c(Br)s1)N1CCN(c2ccccc2)CC1 | · | · | i | i
CSc1nc(NCC(C)C)c2c3c(sc2n1)CN(C)CC3 | ? | -30.4% | i | 18.4µM*
N#C/C(=C\c1cn(CCOc2ccccc2)c2ccccc12)C(=O)NCC1CCCO1 (configuration not stated) | -16.2% | -1.8% | i | 6.51µM*
COc1ccc(CCNC(=O)c2cnn(-c3ccc(F)cc3)c2C2CCN(C(=O)OC(C)(C)C)CC2)cc1OC | · | · | i | i
Cc1ccc(CN(CC(=O)N/N=C/c2ccccc2[N+](=O)[O-])S(=O)(=O)c2ccc(C)cc2)cc1 | 1.7% | 1.0% | i | i
Cc1ccc(CCNC(=O)c2c(C)nn(-c3ccc(F)cc3)c2-n2cccc2)cc1 | · | · | 3.26µM* | 5.8µM*
CC(C)CC(=O)Nc1c2c(nn1-c1cccc(Cl)c1)CS(=O)(=O)C2 | -4.8% | -3.8% | i | i
Cc1ccc(-c2nc(C)c(CCNC(=O)c3cccs3)s2)cc1 | · | · | i | ?
O=C(Nc1nc2ccccc2[nH]1)c1ccccc1F | 5.8µM* | 4.61µM* | ? | 7.31µM*
Cn1c(CNc2nc3ccccc3n2CCN2CCCCC2)nc2ccccc21 | -7.6% | -1.5% | i | ?
O=C(NC1CCCCC1)c1ccc(S(=O)(=O)N2CCCC2)cc1 | -0.5% | 11.5% | i | 16.4µM*
Cc1ccc(-c2nn3c(C)nnc3s2)cc1NC(=O)c1ccc(-c2ccc(Cl)cc2Cl)o1 | ? | ? | 20.6µM* | ?
N#Cc1c[nH]n2c(=O)c3c(nc12)CCC3 | 9.2% | 4.4% | i | i
Cn1c(Oc2ccc(Cl)cc2)nc2c1c(=O)n(Cc1ccc(F)cc1)c(=O)n2C | · | · | i | i
Clc1ccc(-c2c[n+]3c(n2-c2ccccc2)SCC3)cc1 | -2.2% | -12.5% | 14.6µM* | i
COc1cc(-c2c(C#N)c(N)nc3c2CCCC3)ccc1O | -9.0% | -2.5% | i | i
O=C(Nc1cc(F)cc(F)c1)Nc1nnc(-c2ccncc2)s1 | · | · | i | i
O=C(Nc1ccc(N2CCOCC2)cc1)c1cc2c(s1)CCCCC2 | 7.31µM* | -3.3% | ? | i
O=C(NC1CCCCC1)c1cc(Nc2cccc(C(F)(F)F)c2)nc2ccccc12 | · | · | i | i
O=C(N/N=C/c1cc(Cl)cc(Cl)c1O)c1ccncc1 | 3.66µM* | ? | ? | ?
O=C(c1cccc(F)c1)N1CCCN(C(=O)c2cccc(F)c2)CC1 | 8.8% | 14.2% | i | i
CCn1c(C)c(C)c2cc(C(=O)N3CCc4ccccc4C3)ccc21 | 16.4µM* | ? | 13µM* | ?
O=C(Nc1ccc(S(=O)(=O)N2CCOCC2)cc1)c1ccc([N+](=O)[O-])o1 | 8.2µM* | 18.4µM* | ? | ?
SMILES | HT1080 IDH1KD tx | HT1080-NT tox | KB-3-1 cytotox | KB-V1 MDR tox
Cc1nnc2n(c1=O)C(CS(=O)(=O)c1ccccc1)CS2 (configuration not stated) | -3.2% | -8.2% | i | i
Cc1cnc(NC(=O)c2cc3c(s2)CCCC3)s1 | -16.8% | -15.9% | 20.6µM* | i
Cc1ccc(CN(C(=O)c2ccc(OCC(C)C)cc2)c2ccccn2)o1 | · | · | i | i
COc1ccc(-n2nc([N+](=O)[O-])c(=NCc3cccnc3)n2O)cc1 | 0.4% | 1.2% | i | 20.6µM*
Cc1ccc(Nc2nc(C)cc(C)n2)c(C(=O)O)c1 | · | · | i | i
CC1CCCCC1NC(=O)/C(C#N)=C/c1ccccc1F (configuration not stated) | 18.4µM* | ? | i | i
CCOc1cc(NC(=O)CCl)c(OCC)cc1NC(=O)CCl | ? | ? | 20.6µM* | ?
CCCCn1c(NC(=O)c2ccccc2)nc2ccccc21 | 0.0% | ? | i | ?
CNc1c(NS(=O)(=O)c2ccc(CC(C)C)cc2)c(=O)oc2ccccc12 | -12.5% | 13.4% | i | i
CCCCCCCCN1C(=O)[C@H](CC(=O)NCc2cccc(C(F)(F)F)c2)C[C@@]2(C(=O)OC)CCCCC=C12 | ? | ? | ? | 16.4µM*
O=C([C@@H]1CC=C[C@@H]2CCN(C3CC3)C(=O)[C@@H]21)N1CCOCC1 | · | · | i | i
O=C(CCc1ccccc1)Nc1cccc([S+](=O)([O-])Nc2ccccc2F)c1 | · | · | i | i
NS(=O)(=O)c1cccc(Nc2nc3ccccc3nc2NS(=O)(=O)c2ccc(Cl)cc2)c1 | 20.6µM* | 18.4µM* | i | i
O=C(Cc1c(F)c(F)c(F)c(F)c1F)Nc1nc(-c2ccccc2)cs1 | 16.4µM* | ? | ? | ?
O=S(=O)(Nc1ccc(N2CCCCC2)cc1)c1ccccc1 | 18.9% | 4.3% | i | 20.6µM*
O=C(CN1C(=O)CC(c2ccco2)Sc2ccccc21)Nc1ccc2c(c1)OCCO2 (configuration not stated) | -21.2% | 0.7% | i | i
CS(=O)(=O)N(CC(=O)N1CCCC1)c1ccc(OCc2ccccc2)cc1 | -10.2% | -0.7% | ? | 14.6µM*
COC(C(=O)NC1CCCCCCC1)c1ccccc1 (configuration not stated) | 0.9% | 1.4% | i | 18.4µM*
O=C(Nc1ccccc1O)c1ccccc1O | -8.9% | 1.2% | ? | ?
COc1ccc(S(=O)(=O)N2CCN(CCC(=O)Nc3ccc(F)cc3)CC2)cc1 | -2.4% | -1.2% | ? | 5.17µM*
CCc1ccccc1NC(=O)c1ccc2c(c1)nnn2C1CCCC1 | · | · | i | i
O=[N+]([O-])c1ccc(S(=O)(=O)N2CCN(c3nc(-c4cccs4)nc4ccccc34)CC2)cc1 | · | · | i | i
CCOC(=O)c1[nH]c(C)c(CCC(=O)Nc2ccc(C)cc2Cl)c1C | · | · | i | i
Cc1c(C(C)C)c(=O)n(-c2ccc(S(=O)(=O)NCc3ccccc3)cc2)n1C | ? | ? | ? | 2.59µM*
c1ccc(-c2noc(-c3ccno3)n2)nc1 | 5.1% | 6.8% | i | i
CSc1ccc(/C=C(\C#N)C(=O)NC2CCCCC2C)cc1 (configuration not stated) | ? | ? | ? | 16.4µM*
Cc1nnc(N2CCC(C(=O)NCc3ccc(F)cc3)CC2)c2nn(-c3ccc(Cl)cc3)c(C)c12 | · | · | i | i
CCn1c(SCC(=O)Nc2cccnc2Cl)nnc1-c1ccccc1 | 4.9% | 5.0% | i | 20.6µM*
C[C@H](NC(=O)c1nc[nH]c1C(=O)NCCCCCNC(=O)OC(C)(C)C)C(=O)OC(C)(C)C | -18.7% | -13.1% | i | 23.1µM*

High-throughput results: PubChem, National Center for Advancing Translational Sciences (NCATS)
